A selection: hits, their analogues and other compounds. The true share with any hit is near 22%.
CYP2C19 act = activators of human cytochrome P450 2C19 | P33261 | recombinant CYP2C19, luciferin-H EGE luminescence; stronger effect = higher value; 0 = fully inhibited enzyme, 1 = untreated enzyme | activation factor at 5 µM | 96,000 tested, under 10 active;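 active = activation factor of at least 2 at 5 µM in the primary screen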;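 note: 0 = wells with 2.5 mM tranylcypromine and 1 = vehicle-only wells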
CYP2C9 act = CYP2C9 (human) activation | recombinant CYP2C9, luciferin-H conversion, luminescence; stronger effect = higher value; factor 1 = untreated enzyme, 0 = blocked | AID 1024 | activation factor at 5 µM | P11712 | 96,000 compounds, 1.4% hits;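 active = activation factor of 2 or more for CYP2C9 at a 5 µM dose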;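 note: 0 = sulfaphenazole-blocked wells and 1 = vehicle-only wells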
Target sequence (P11712 whole entry, looked up): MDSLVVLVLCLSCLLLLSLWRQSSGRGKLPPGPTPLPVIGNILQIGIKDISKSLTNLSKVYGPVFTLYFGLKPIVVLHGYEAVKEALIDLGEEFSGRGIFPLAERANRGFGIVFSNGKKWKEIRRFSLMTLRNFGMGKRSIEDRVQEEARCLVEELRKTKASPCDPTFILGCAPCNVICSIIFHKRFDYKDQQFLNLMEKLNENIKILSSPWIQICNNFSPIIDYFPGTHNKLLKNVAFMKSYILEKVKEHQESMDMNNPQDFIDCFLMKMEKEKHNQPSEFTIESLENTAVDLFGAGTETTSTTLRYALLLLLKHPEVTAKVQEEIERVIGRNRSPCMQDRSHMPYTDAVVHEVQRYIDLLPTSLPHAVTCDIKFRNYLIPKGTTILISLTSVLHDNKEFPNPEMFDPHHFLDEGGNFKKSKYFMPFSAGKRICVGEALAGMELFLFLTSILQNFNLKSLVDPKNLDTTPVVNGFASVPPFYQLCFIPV
Measles CPE = protection of cells from measles virus; protection (pct of control), % at 4 µM; Measles virus-infected cells, CPE protection, absorbance; 140,000 compounds, 1.5% hits; AID 841; in the data active = protection mostly above about 24%, no sharp cut-off; inactive = mostly below about 26%
CYP2C19 inhib = inhibitors of human CYP2C19 | P33261 | CYP2C19 Supersomes, luciferin-H EGE luminescence, 30 min | inhibition, % at 5 µM | 96,000 compounds, 21% hits | AID 778;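 active = CYP2C19 inhibition above a set limit at 5 µM in the primary screen, cut at about 50% in these data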;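 note: plate controls were negative control wells for no effect and 2.5 mM tranylcypromine positive control for full effect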
CYP2C9 inhib = inhibitors of human CYP2C9; AID 777; 96,000 compounds, 20% hits; inhibition, % at 5 µM; CYP2C9 Supersomes, luciferin-H conversion, luminescence;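 active = blocking of liver enzyme CYP2C9 beyond about 50% at 5 µM, limit read from the data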
Starred values were filed as active, the others as inactive.

For O=C(NC1=NCCS1)c1csc2ccccc12 the results were CYP2C19 act 0.6, CYP2C9 act 1.1, Measles CPE 5.4, CYP2C19 inhib 43.5 and CYP2C9 inhib -11.9.
Screening OC(Cc1nc2ccccc2[nH]1)c1ccccc1Cl (centres undefined) returned CYP2C19 act 0.5, CYP2C9 act 0.8, Measles CPE 51.3*, CYP2C19 inhib 49.2 and CYP2C9 inhib 15.3.
Screening COc1ccc(N(CN2C(=O)C3CC=CCC3C2=O)C(=O)c2ccco2)cc1 (centres undefined) returned CYP2C19 act 1.1, CYP2C9 act 1.2, Measles CPE 17.6, CYP2C19 inhib -8.8 and CYP2C9 inhib -16.2.
NC(=O)c1ccccc1N/C=C/C(=O)c1ccccc1 was read as CYP2C19 act 0.3, CYP2C9 act 0.6, Measles CPE 7.9, CYP2C19 inhib 74.4* and CYP2C9 inhib 44.6.
Cc1cc2ccccc2n1CCNC(=O)COc1ccccc1 was read as CYP2C19 act 0.1, CYP2C9 act 0.6, Measles CPE 4.8, CYP2C19 inhib 94.1* and CYP2C9 inhib 37.5.
`Cc1ccccc1-n1c(SCC(=O)Nc2ccccc2)nc2nc3c(cc2c1=O)CCCC3` gave Measles CPE 28.7.
For Cc1noc(C)c1CSc1ccc(Br)cc1 the results were CYP2C19 act 0, CYP2C9 act 0.9, Measles CPE 17.7, CYP2C19 inhib 96.0* and CYP2C9 inhib 11.4.
Screening COc1ccccc1CNC(=O)CCCc1ccccc1 returned Measles CPE 11.1.
O=c1[nH]c2ccc(N/C(=N/S(=O)(=O)c3ccccc3)c3ccccc3)cc2[nH]1 was read as Measles CPE 7.6.
For COc1ccc(Cl)cc1C(=O)Nc1nnn(C)n1 the results were CYP2C19 act 1.1, CYP2C9 act 2*, Measles CPE 17.0, CYP2C19 inhib -6.6 and CYP2C9 inhib -99.9.
`Cc1ccc2c(c1)N(CC(=O)NCc1ccco1)C(=O)CO2` gave Measles CPE 1.5.
`O=C(NCCCn1ccnc1)c1cccnc1` gave Measles CPE 17.1.
For O=c1c2ccccc2nc(SCc2nc3ccccc3s2)n1CCCO the results were Measles CPE 8.1.
O=C(NCCN1C(=O)S/C(=C\c2ccc(F)cc2)C1=O)c1cccc(S(=O)(=O)N2CCOCC2)c1 was read as Measles CPE 12.9.
Cn1c(=O)c(NCCc2ccccc2)c2c3c(cccc31)C(=O)c1ccccc1-2 was read as CYP2C19 act 0.2, CYP2C9 act 0, Measles CPE 29.0, CYP2C19 inhib 78.5* and CYP2C9 inhib 97.5*.
`CCOC(=O)c1c(CN2CCN(CCO)CC2)n(C)c2cc(Br)c(OC)cc12` gave CYP2C19 act 0.9, CYP2C9 act 0.2, Measles CPE 9.0, CYP2C19 inhib 8.8 and CYP2C9 inhib 79.1*.
For Cc1ccc(OCC(=O)N2CCN(c3nnc(-c4ccc(C)cc4)c4ccccc34)CC2)cc1 the results were CYP2C19 act 0.1, CYP2C9 act 0.1, Measles CPE 20.6, CYP2C19 inhib 88.1* and CYP2C9 inhib 92.0*.
Screening Cc1ccc2c(CC(=O)NCC3COc4ccccc4O3)coc2c1 (centres undefined) returned CYP2C19 act 0, CYP2C9 act 0, Measles CPE 6.7, CYP2C19 inhib 99.7* and CYP2C9 inhib 95.3*.
`COc1cccc(-n2cnc3sc(C)c(C)c3c2=O)c1` gave Measles CPE 5.5.
C/C(CC(=O)N(C(C)C)C(C)C)=N\NC(=O)c1ccccc1Br was read as Measles CPE 6.8.
For CCCCc1nc2sc3c(SCC(=O)NCc4ccco4)ncnc3c2c2c1CCC2 the results were CYP2C19 act 0.4, CYP2C9 act 0.2, Measles CPE 3.9, CYP2C19 inhib 58.5* and CYP2C9 inhib 81.8*.
Screening O=S1(=O)C=C(SCc2ccccc2)Nc2ccccc21 returned CYP2C19 act 0.3, CYP2C9 act 0.4, Measles CPE 12.4, CYP2C19 inhib 68.4* and CYP2C9 inhib 63.2*.
CC(C)C(=O)Nc1cccc(C(=O)Nc2ccccc2C(=O)O)c1 was read as CYP2C19 act 1, CYP2C9 act 0.2, Measles CPE 23.2, CYP2C19 inhib -4.8 and CYP2C9 inhib 83.4*.
For CC(C)c1ccc(C(=O)N2CCCN(C(=O)c3ccc(C(C)C)cc3)CC2)cc1 the results were Measles CPE 7.0.
`Cc1cc(C)n(-c2ccc(C(=O)OCC(=O)Nc3ccc(S(=O)(=O)N4CCCCC4)cc3)cc2)n1` gave CYP2C19 act 0.3, CYP2C9 act 0.2, Measles CPE 11.9, CYP2C19 inhib 68.4* and CYP2C9 inhib 81.9*.
For CN(CC(=O)NCc1cccs1)S(=O)(=O)c1cccc2nsnc12 the results were CYP2C19 act 0.2, CYP2C9 act 1.2, Measles CPE 3.8, CYP2C19 inhib 82.6* and CYP2C9 inhib -24.7.
For O=C(CSc1nnc(-c2ccc(OC(F)F)cc2)o1)NCc1cccs1 the results were CYP2C19 act 0.4, CYP2C9 act 0.7, Measles CPE 14.6, CYP2C19 inhib 64.3* and CYP2C9 inhib 33.8.
`Cn1c(C(=O)NCc2ccc3c(c2)OCO3)cc2sccc21` gave CYP2C19 act 0.2, CYP2C9 act 0.3, Measles CPE 15.4, CYP2C19 inhib 79.5* and CYP2C9 inhib 74.9*.
`CCCn1c(SCC(=O)Nc2cc(S(=O)(=O)N3CCOCC3)ccc2Cl)n[nH]c1=O` gave Measles CPE 9.4.
`Cc1ccc(Oc2nnc(-c3ccccc3)c3ccccc23)cc1` gave CYP2C19 act 0.9, CYP2C9 act 0.4, Measles CPE 2.5, CYP2C19 inhib 8.3 and CYP2C9 inhib 57.7*.
Screening Cc1cc(=O)n2[nH]c(COc3ccccc3)nc2n1 returned CYP2C19 act 1, CYP2C9 act 0.8, Measles CPE 3.8, CYP2C19 inhib 0.6 and CYP2C9 inhib 21.6.
For O=C(CSc1nc2ccccc2c(=O)n1-c1ccccc1)N1CCCC1 the results were CYP2C19 act 0.7, CYP2C9 act 0.5, Measles CPE 6.6, CYP2C19 inhib 33.8 and CYP2C9 inhib 51.0*.
